Active and inactive are the calls of the source. How the source made its calls: active means hit-call score of the fitted dose curve at least 0.9, where 1 is the maximum; inactive means score below 0.9.
test: APR_HepG2_MitoMass_72hr: Apredica 72-hour HepG2 Assay for Mitochondrial Mass (AID 2282924); conditions: high-content imaging, actives raise or lower the signal;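 further: MitoTracker Red CMXRos stain intensity per cell imaged as mitochondrial mass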
Experimental: APR_HepG2_72hr is a cell-based, multiplexed-readout assay that uses HepG2, a human liver cell line, with measurements taken at 72 hours after chemical dosing in a 384-well plate.APR_HepG2_MitoMass_72hr is one of 10 assay component(s) measured or calculated from the APR_HepG2_72hr assay. It is designed to make measurements of cell phenotype, a form of morphology reporter, as detected with fluorescence intensity signals by HCS Fluorescent Imaging technology.Data from the assay component APR_HepG2_MitoMass_72hr was analyzed into 1 assay endpoint. This assay endpoint, APR_HepG2_MitoMass_72hr, was analyzed with bidirectional fitting relative to DMSO as the negative control and baseline of activity. Using a type of morphology reporter, gain or loss-of-signal activity can be used to understand changes in the signaling. Furthermore, this assay endpoint can be referred to as a primary readout, because this assay has produced multiple assay endpoints where this one serves a signaling function. To generalize the intended target to other relatable targets, this assay endpoint is annotated to the cell morphology intended target family, where the subfamily is organelle conformation.
Cells were treated with dimethyl sulfoxide (DMSO) as a solvent control at a final concentration of 0.5% v/v or with compounds in DMSO with a resulting final DMSO concentration of 0.5% v/v. Compound treatment was done at concentrations of 0.39, 0.78, 1.56, 3.12, 6.24, 12.5, 25, 50, 100, and 200 uM in duplicate on each plate. Cells were treated with compounds for 1, 24, or 72 hr. Carbonyl […] m-chloro-phenylhydrazone (CCCP) and taxol were used as positive controls for mitochondrial function and cytoskeletal stability, respectively; DMSO served as the negative control for this experiment. Cells were fixed by the direct addition of 50 uL formaldehyde in Hank's Balanced Salt Solution (HBSS) to a final concentration of 3.7%. After incubation in the fixation medium for 30 min at room temperature (293-298 K), cells were rinsed twice with HBSS and treated with cell permeabilization buffer (16 uL of 0.5% Triton X-100) for 10 min at room temperature (293-298 K) before labeling. For mitochondrial membrane potential and mitochondrial measurements, pre-fixed cells were incubated with 50 uL of MitoTracker Red CMXRos (Invitrogen) at a concentration of 250 nM for 30 min before fixation. In the remaining cases, post-fixed cells were labeled by incubation with a multiplexed mixture of primary antibodies in HBSS for 60 min at room temperature (293-298 K) to detect immunoreactivity of c-Jun (1:500), phospho-histone H3 (1:100), phospho-histone H2A.x (1:200), p53 (1:400), alpha-tubulin (1:200) and Hoechst 33342 (2 ug/mL). Cells were labeled for multiplexed imaging on two separate plates: a) Hoechst 33342, MitoTracker Red, phospho-histone H3, and alpha-tubulin, and b) Hoechst 33342, phospho-histone H2A.x, and c-Jun. A final rinse with HBSS (50 uL) was performed before analysis. The primary and secondary antibodies for the proteins were phospho-histone H3 (rabbit anti-phospho-histone H3 and FITC-donkey anti-rabbit IgG), phospho-histone H2A.x (mouse anti-phospho-histone H2A.x and FITC-donkey anti-mouse IgG), c-Jun (rabbit anti-phospho-c-Jun and Cy3-donkey anti-rabbit IgG), p53 (sheep anti-p53 and Cy5-donkey anti-sheep IgG), alpha-tubulin (mouse anti-alpha-tubulin and Cy5-donkey anti-mouse IgG). These antibodies are available as the CellCiphr HepG2 assay kit (Millipore).Digital images of each well were captured using a Cellomics ArrayScan VTI (Thermo Scientific Cellomics) (0.8 NA objective, 0.63x optical coupler, and XF-93 filter set) at 20x magnification. The images were acquired using the autofocus feature of the ArrayScan instrument, which entails the following steps. First, the camera focuses on channel 1 (Hoechst 33342), where nuclei are identified. Second, a Z offset of 1 um is used for capturing mitochondria (MitoTracker Red). […]

Which outcome does the source give for CN(C)[C@@H]1C(=O)C(C(N)=O)=C(O)[C@@]2(O)C(=O)C3=C(O)c4c(O)cccc4[C@@](C)(O)[C@H]3[C@H](O)[C@@H]12 here?
Its outcome is “inactive”.

For CSc1nnc(C(C)(C)C)c(=O)n1N, which outcome is on record?
Its outcome is “inactive”.

With C#CC(C)(C)NC(=O)c1cc(Cl)cc(Cl)c1 as the molecule, how does the outcome read?
Its outcome is “inactive”.

With CN(C)NC(=O)CCC(=O)O as the molecule, how does the outcome read?
Its outcome is “inactive”.

With CCc1cccc(C)c1N(C(=O)CCl)C(C)COC (stereo not given) as the molecule, how does the outcome read?
The outcome was “inactive”.

For CCOP(=S)(OCC)Oc1cc(C)nc(C(C)C)n1, which outcome is on record?
The outcome was “inactive”.

With CCC(=NOC/C=C/Cl)C1=C(O)CC(C2CCOCC2)CC1=O (stereo not given) as the molecule, how does the outcome read?
The outcome was “inactive”.

With O=[N+]([O-])c1cc(C(F)(F)F)c(Cl)c([N+](=O)[O-])c1Nc1ncc(C(F)(F)F)cc1Cl as the molecule, how does the outcome read?
Its outcome is “inactive”.

Which outcome does the source give for COP(=O)(OC)OC(Br)C(Cl)(Cl)Br (stereo not given) here?
Its outcome is “inactive”.

For CCOP(=S)(Oc1cnc(C(C)(C)C)nc1)OC(C)C (stereo not given), which outcome is on record?
The outcome was “inactive”.

Which outcome does the source give for COP(=O)(OC)C(O)C(Cl)(Cl)Cl (stereo not given) here?
The outcome was “inactive”.

For Cc1ccn2nc(S(=O)(=O)Nc3c(F)cccc3F)nc2n1, which outcome is on record?
Its outcome is “inactive”.

For CCCOc1nn(C(=O)NS(=O)(=O)c2ccccc2C(=O)OC)c(=O)n1C, which outcome is on record?
The outcome was “inactive”.

For CNC(=O)Oc1cccc2c1OC(C)(C)O2, which AC50 is on record?
The AC50 was 56.7 µM (active).

Which outcome does the source give for CCCCOC(=O)[C@@H](C)Oc1ccc(Oc2ccc(C#N)cc2F)cc1 here?
Its outcome is “inactive”.

Which outcome does the source give for CSc1nc(NC(C)C)nc(NC(C)C)n1 here?
Its outcome is “inactive”.

Which outcome does the source give for CCCCOC(=O)c1ccccc1C(=O)O here?
The outcome was “inactive”.

For CCc1cccc(CC)c1N(COC)C(=O)CCl, which outcome is on record?
The outcome was “inactive”.

For CCOP(=O)(SC(C)CC)N1CCSC1=O (stereo not given), which outcome is on record?
Its outcome is “inactive”.

With Nc1c(Cl)cc([N+](=O)[O-])cc1Cl as the molecule, how does the outcome read?
Its outcome is “inactive”.

Which outcome does the source give for CC(Oc1cccc(Cl)c1)C(=O)O (stereo not given) here?
Its outcome is “inactive”.

Which outcome does the source give for CCCCSP(=O)(SCCCC)SCCCC here?
Its outcome is “inactive”.

For CCOP(=S)(OCC)Oc1ccc([N+](=O)[O-])cc1, which outcome is on record?
Its outcome is “inactive”.

With CNc1cnn(-c2cccc(C(F)(F)F)c2)c(=O)c1Cl as the molecule, how does the outcome read?
The outcome was “inactive”.

Which outcome does the source give for CC(COc1ccc(Oc2ccccc2)cc1)Oc1ccccn1 (stereo not given) here?
The outcome was “inactive”.

Which outcome does the source give for CCOP(=O)(NC(C)C)Oc1ccc(SC)c(C)c1 (stereo not given) here?
Its outcome is “inactive”.

For CCc1cnc(C2=NC(C)(C(C)C)C(=O)N2)c(C(=O)O)c1 (stereo not given), which outcome is on record?
Its outcome is “inactive”.

For CNC(=O)ON=C(C)SC, which outcome is on record?
The outcome was “inactive”.

With CCOP(=S)(OCC)OC(Cl)C(Cl)(Cl)Cl (stereo not given) as the molecule, how does the outcome read?
Its outcome is “inactive”.

With CC(C)=CC1C(C(=O)OCN2C(=O)C3=C(CCCC3)C2=O)C1(C)C (stereo not given) as the molecule, how does the outcome read?
Its outcome is “inactive”.

Which outcome does the source give for CC1(C(=O)Nc2ccc(O)c(Cl)c2Cl)CCCCC1 here?
Its outcome is “inactive”.

Which outcome does the source give for CCNc1nc(Cl)nc(NC(C)(C)C#N)n1 here?
Its outcome is “inactive”.

With C=C(C)[C@H]1Cc2c(ccc3c2O[C@@H]2COc4cc(OC)c(OC)cc4[C@@H]2C3=O)O1 as the molecule, how does the outcome read?
Its outcome is “inactive”.

For CC(C)N(C(=O)SCC(Cl)=C(Cl)Cl)C(C)C, which outcome is on record?
The outcome was “inactive”.

With CON=C(C(=O)OC)c1ccccc1CON=C(C)c1cccc(C(F)(F)F)c1 as the molecule, how does the outcome read?
The outcome was “inactive”.

Which outcome does the source give for CC1=NNC(=O)N(/N=C/c2cccnc2)C1 here?
The outcome was “inactive”.

With S=C1NCCN1 as the molecule, how does the outcome read?
The outcome was “inactive”.

With CCOC(=O)CC(SP(=O)(OC)OC)C(=O)OCC (stereo not given) as the molecule, how does the outcome read?
The outcome was “inactive”.

With O=c1ccc(=O)[nH][nH]1 as the molecule, how does the outcome read?
The outcome was “inactive”.

For CCC(CC)Nc1c([N+](=O)[O-])cc(C)c(C)c1[N+](=O)[O-], which outcome is on record?
Its outcome is “inactive”.

Source: PubChem BioAssay (EPA / NIEHS)
